# Laboratory results published in PubChem BioAssay AID2227 (Johns Hopkins Ion Channel Center, 2009).
# Among all 310,000 compounds or so, about 1,300 (0.42%) were called active.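 The calls were made as follows: active = B-score of calcium response area above 5 SD of library B-scores, with initial fluorescence ratio within 5 SD of library; inactive = the rest.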 For the sample, actives were picked, then their nearest neighbours and some compounds at random.
# Molecular target: Short transient receptor potential channel 4 (Mus musculus) (UniProt Q9QUQ5)
# Experiment: TRPC4 channel potentiators under submaximal DAMGO – cell-based, mouse TRPC4beta, HEK293 mu-opioid, Fluo-4 calcium, primary screen (AID 2227);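 as to B-score: B-score of integrated fluorescence ratio over time as area under calcium response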
# Details: DAMGO EC20, Fluo-4 Ca2+ flux, at 10 µM; active compounds read high
# Short transient receptor potential channel 4 (Mus musculus), sequence (Q9QUQ5 whole entry, looked up): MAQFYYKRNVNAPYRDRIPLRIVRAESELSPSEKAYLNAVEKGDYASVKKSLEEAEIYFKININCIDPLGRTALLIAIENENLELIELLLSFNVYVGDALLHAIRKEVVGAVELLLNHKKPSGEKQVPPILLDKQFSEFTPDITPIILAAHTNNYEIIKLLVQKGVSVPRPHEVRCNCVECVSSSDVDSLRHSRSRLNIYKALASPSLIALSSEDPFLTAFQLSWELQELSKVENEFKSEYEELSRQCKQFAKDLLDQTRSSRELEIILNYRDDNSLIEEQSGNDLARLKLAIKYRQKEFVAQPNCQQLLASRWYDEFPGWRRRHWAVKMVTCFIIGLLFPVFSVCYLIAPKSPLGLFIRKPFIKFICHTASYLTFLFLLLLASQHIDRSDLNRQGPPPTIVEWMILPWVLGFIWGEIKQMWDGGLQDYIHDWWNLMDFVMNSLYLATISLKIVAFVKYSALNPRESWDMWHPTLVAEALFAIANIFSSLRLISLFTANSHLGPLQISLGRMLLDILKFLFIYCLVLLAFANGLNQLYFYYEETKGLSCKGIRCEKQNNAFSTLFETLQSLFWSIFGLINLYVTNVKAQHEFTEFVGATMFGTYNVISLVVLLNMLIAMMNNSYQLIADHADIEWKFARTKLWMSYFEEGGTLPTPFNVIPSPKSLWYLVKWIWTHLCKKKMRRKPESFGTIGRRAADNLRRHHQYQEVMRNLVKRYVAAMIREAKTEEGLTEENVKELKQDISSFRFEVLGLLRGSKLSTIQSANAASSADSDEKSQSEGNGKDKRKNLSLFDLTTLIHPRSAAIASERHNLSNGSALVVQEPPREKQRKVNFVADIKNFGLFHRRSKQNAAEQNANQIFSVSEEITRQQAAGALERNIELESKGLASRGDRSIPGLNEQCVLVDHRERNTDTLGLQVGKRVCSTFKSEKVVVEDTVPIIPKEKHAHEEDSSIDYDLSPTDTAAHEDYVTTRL
row,Structure (SMILES),B-score
1,CN(C)C(=O)Oc1ccc2c(c1)O/C(=C\c1ccccc1)C2=O,inactive
2,CNC(=O)O/N=C(\N)Cc1csc2ccccc12,inactive
3,Cc1ccc(N(C)C(=O)Oc2cccc3ccc(C)nc23)cc1,inactive
4,O=C(Cn1c(=O)n(CC2CS2)c2ccccc21)N1CCCCC1 (stereo not given),inactive
5,O=c1c2ccccc2nc(-c2ccccc2)n1-c1ccccn1,inactive
6,O=c1c2ccccc2nc(-c2ccco2)n1-c1ccc(Br)cn1,inactive
7,O=C(Cc1ccccc1[N+](=O)[O-])N1CCN(Cc2ccc3c(c2)OCO3)CC1,inactive
8,COc1ccccc1C1=NCc2nnc(CSC)n2-c2ccc(Cl)cc21,inactive
9,CC(=NCc1ccc2c(c1)OCO2)c1c(O)[nH]c(=O)[nH]c1=O,inactive
10,Cc1ccc2c(c1)=C/C(=C\c1c(O)[nH]c(=O)[nH]c1=O)C(=O)N=2,inactive
11,CCN1CC2C3CCC(C)(O3)C2C1 (stereo not given),15 (active)
12,Cc1cc2ccccn2c1C(C[N+](=O)[O-])c1c(F)cccc1Cl (stereo not given),inactive
13,CCOC(=O)C(O)(c1ccc(NC(=O)c2ccco2)c(OC)c1)C(F)(F)F (stereo not given),inactive
14,Cc1ccc(-c2nc3ccccc3c(=O)n2-c2ccc(Br)cn2)cc1,12 (active)
15,COC(=O)C(O)(c1ccc(NC(=O)c2ccco2)c(OC)c1)C(F)(F)F (stereo not given),12 (active)
16,CCOC(=O)C(O)(c1ccc(N)c(OC)c1)C(F)(F)F (stereo not given),inactive
17,CCN1CCN(Cc2cc(OC)c3c(c2)OCO3)CC1,11 (active)
18,Fc1ccc(N2CCN(Cc3ccc4c(c3)OCO4)CC2)cc1,inactive
19,COC(=O)C1=C(c2cc3ccccc3s2)C[C@@H]2CC[C@H]1N2C(=O)NCCO,inactive
20,O=c1[nH]c(=S)n(C2CC2)c(O)c1/C=N/N1CCOCC1,inactive
